PubChem BioAssay AID602193 (The Scripps Research Institute Molecular Screening Center, 2012)
The whole screen tested about 1,600 compounds, of which about 410 (26%) were called active. A selection follows. A number with no mark means an inactive call.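 Rule for the calls: active = mean inhibition over triplicates above the low-control well mean plus 3 SD, set per campaign (cut at about 13% in these data); inactive = the rest.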

experiment: forskolin-stimulated cAMP inhibition in U2OS – cell-based, TR-FRET, triplicate, counter-screen for MC4R biased antagonist project (AID 602193); details: parental U2OS, LANCE TR-FRET, at 6.5 µM, active compounds read high;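 note: signal is single emission at 671 nm which falls as cellular cAMP rises; 0% = forskolin-stimulated wells and 100% = buffer without forskolin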

Row | SMILES | inhibition
1 | Cc1ccc(NC(=O)COC(=O)CNC(=O)c2ccc(Cl)cc2Cl)cc1S(=O)(=O)N1CCOCC1 | 7.9%
2 | COc1ccc(C(C[N+](=O)[O-])n2nc(C)cc2C)cc1 (centres undefined) | 16.1% (active)
3 | COC(=O)c1sc(-c2ccc(C(C)(C)C)cc2)cc1NC(=O)/C=C/C(=O)O | 1.28%
4 | COc1ccc(CCNC(=O)COC(=O)c2cnc(Cl)c(Cl)c2)cc1 | 17.2% (active)
5 | O=C(COC(=O)[C@H](Cc1ccccc1)NC(=O)c1cccs1)Nc1cc(F)ccc1F | 13.2% (active)
6 | O=C(COC(=O)c1c2c(nc3ccccc13)CCCC2)c1ccc(Br)s1 | 4.15%
7 | COc1ccc(-n2nc(C(=O)Nc3cc(OC)c(OC)c(OC)c3)c3ccccc3c2=O)c(OC)c1 | 6.04%
8 | C#Cc1cc(N2CCN(C(=O)c3ccoc3)CC2)n2nc(-c3cccc(Cl)c3)cc2n1 | 6.98%
9 | COc1ccccc1N(CC(=O)N/N=C(\C)c1ccccc1O)S(=O)(=O)c1ccc(C)cc1 | 5.78%
10 | O=C(c1ccc2c(c1)N(Cc1ccc(F)cc1)C(=O)c1ccccc1S2(=O)=O)N1CCN(c2ccccn2)CC1 | 1.79%
11 | O=C(CSc1nc2ccc(Nc3nc(N4CCOCC4)nc(N4CCOCC4)n3)cc2s1)NCc1ccco1 | -2.96%
12 | Cc1ccc(OCC(=O)Nc2ccc(NC(=O)c3cccs3)cc2)c(C)c1 | -2.94%
13 | Cc1ccc(S(=O)(=O)CCC(=O)OCC(=O)N(C)Cc2ccccc2)cc1 | 1.96%
14 | O=C(COC(=O)Cn1cnc2ccccc2c1=O)NCC12CC3CC(CC(C3)C1)C2 | 19% (active)
15 | Cc1ccc(CSc2nnc(-c3cnccn3)n2C)cc1 | -1.1%
16 | O=C1/C(=C\c2ccc([N+](=O)[O-])cc2)CS(=O)(=O)C/C1=C/c1ccc([N+](=O)[O-])cc1 | 26.1% (active)
17 | CCCCOC(=O)CNc1nnc(SCC(=O)OCC)[nH]c1=O | 34.4% (active)
18 | CC(C)(C)OC(=O)N1CCC(NC(=O)c2[nH]cnc2C(=O)N[C@@H](Cc2ccccc2)C(=O)OCc2ccccc2)CC1 | 16.5% (active)
19 | O=C(OCC(=O)N1CCCCCC1)c1cnc(Cl)c(Cl)c1 | 21.2% (active)
20 | Cc1ccc(NC(=O)C(C)OC(=O)Cc2c[nH]c3ccccc23)cc1S(=O)(=O)N1CCOCC1 (centres undefined) | 2.7%
21 | Cc1ccccc1-c1n[nH]c(=S)n1/N=C/c1ccc(-c2ccccc2Br)o1 | 0.55%
22 | CCOC(=O)c1cc(C)nc(S(C)(=O)=O)c1C#N | 9.09%
23 | COc1ccc(/C=N/OCC(=O)N(Cc2ccccc2)c2ccccc2C(=O)O)cc1 | -3.38%
24 | N#C/C=C1\Sc2ccccc2C(=O)N1CC(=O)N1CCN(S(=O)(=O)c2ccccc2)CC1 | 7.11%
25 | COC(=O)[C@H](Cc1ccccc1)NC(=O)[C@@H]1C[C@H]1[C@@H](NC(=O)OCc1ccccc1)c1ccccc1 | 12%
26 | Cc1nc2ccccc2c(=O)n1NC(=O)c1ccc(Cl)c([N+](=O)[O-])c1 | 18.5% (active)
27 | COc1ccc2sc(-c3ccc(S(C)(=O)=O)cc3)c(-c3ccc(C(N)=O)cc3)c2c1 | 6.51%

Row | SMILES | inhibition
28 | O=C(Nc1ccccc1Cl)/C(Cl)=C(\Cl)S(=O)c1ccccc1 (centres undefined) | -0.54%
29 | O=C(NC1=CC(=O)c2ccccc2C1=O)c1ccccc1 | -5.71%
30 | COc1ccc(-c2n[nH]c(C)c2-c2ccccc2OC)c(O)c1 | 4.68%
31 | O=C(NCCc1c[nH]c2ccccc12)c1cccc(Br)c1 | 2.29%
32 | Cc1ccc(C)c(S(=O)(=O)N2CCN(CC(=O)Nc3ccc([N+](=O)[O-])cc3)CC2)c1 | -1.3%
33 | CC(C)Oc1c(Br)cc(Br)cc1/C=N/NC(N)=S | 19.3% (active)
34 | CC(=O)Nc1ccc(Sc2ccccc2C(=O)N2CCCC2)cn1 | -1.96%
35 | CC(C)Oc1ccc(/C=C(\NC(=O)/C=C/c2ccco2)C(=O)NCCc2nc3ccccc3[nH]2)cc1 | 2.02%
36 | COc1cccc(OC)c1C(=O)Nc1c(C(=O)N2CCN(c3ccccn3)CC2)oc2ccccc12 | -1.8%
37 | Cc1ccc(C(C(=O)NCC2CCCO2)N(C(=O)c2snc(C(N)=O)c2N)c2ccc(C(C)C)cc2)o1 (centres undefined) | 0.79%
38 | N#Cc1c(-c2cccs2)nc(SCC(=O)c2ccc(Br)cc2)[nH]c1=O | 12.9%
39 | CC(NS(=O)(=O)c1ccc(Br)cc1)C(=O)NCC1CCCO1 (centres undefined) | 4.96%
40 | COc1ccc(Oc2c(Cl)cnn(-c3ccccc3)c2=O)cc1 | 38.1% (active)
41 | Cc1ccc(S(=O)(=O)N(C)CC(=O)OCC(=O)N2CC(=O)Nc3ccccc32)cc1 | 17.6% (active)
42 | Cc1cccc(OCC(O)Cn2c(N3CCCCC3)nc3c2c(=O)[nH]c(=O)n3C)c1 (centres undefined) | 2.12%
43 | COc1ccc(Cl)cc1-c1cc(C(=O)Nc2cc(OC)c(OC)c(OC)c2)[nH]n1 | -12.1%
44 | O=C(Cn1nnc2ccccc2c1=O)Nc1cc(C(F)(F)F)ccc1N1CCOCC1 | -0.34%
45 | CSc1nnc(NC(=O)c2nc(S(=O)(=O)Cc3ccc(C)cc3)ncc2Cl)s1 | 26.5% (active)
46 | COc1ccc(CCNC(=O)c2cnc(Cl)c(Cl)c2)cc1 | 13.7% (active)
47 | C=Cn1c(C(=O)O)ccc1-c1ccc(OC)cc1 | -3.83%
48 | Cc1c(Cl)cccc1NC(=O)[C@@]1(CC(=O)O)CC(/C=C/c2ccccc2)=NO1 | 0.29%
49 | CC1(C)C(c2cccs2)=[N+]([O-])C2(CCCCC2=O)N1O (centres undefined) | -3.22%
50 | CCCC(C(=O)n1nc(C)cc1C)C(NS(=O)(=O)c1ccc(C)cc1)c1ccccc1 (centres undefined) | 3.42%
51 | Cc1ccc(NC(=O)c2c(NC(=O)CCC(=O)O)sc3c2CCCCC3)cc1 | 3.65%
52 | CN(C)C(CNC(=O)CCCOc1ccccc1)c1ccco1 (centres undefined) | -0.67%
53 | CCN(CC(=O)NCCCN1CCOCC1)S(=O)(=O)c1cc(Cl)ccc1Cl | -1.05%
54 | Cc1nnc(N/N=C/C2CC=CCC2)[nH]c1=O (centres undefined) | -2.01%
